These results are taken from the supplement of paper PMC6555819.

The experiment has as its system FXR:RXRa (NR concentration 270 nM, RXRa partner concentration 90 nM). As to the kind of experiment: PBM binding z-score (relative to random genomic background probes); higher = stronger binding; sequences stand for … in GC…GCGATTGACAGCGTAGAATGAAGG
The procedure, abridged:
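The probes on custom Agilent 4×180K protein-binding microarrays were double-stranded, with 34-nt variable regions bearing direct-repeat seeds, single-nucleotide variants, half-site ablations and random human genomic background sequences. Incubation lasted 1 h with ligand-free nuclear receptor dimers in PBS pH 7.4, 2% milk, 0.02% Triton X-100, 1 mM DTT, 0.2 mg/mL BSA and 0.4 mg/ml salmon testes DNA. Antibodies against each partner (one per run) detected bound dimers, and fluorescence scans were regression-normalized. Binding z-scores take the random background probes as reference.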
Turning to CAGAGTAGGTTATGGGGCATTCAGGCAACGGTGA, the PBM binding z-score turned out to be 0.558. The result for TGAATGAGGTTAAACATCAGGGAACGTGGCGTCG reads 3.51; that for TAGCCTAGGTCATGGGCCCGTATACCACGCGAAC, 4.69; that for ACTCGGAGGACTAAGGTCAGAGCTACGCCAGTGA, 1.93. As for CAAACTAGGTCAAGAAAGGTCAAAGTCGAATGAC, the PBM binding z-score was 7.13.

CCGACTAGGGCATAAGGTTACCATAAGCCAGCCC came in with a PBM binding z-score of 0.247. The value for TGTCAAAGTTCAAAGGTAACGTGAGTATCCACAC was 6.92. The result for GCTTGTAGATCAAGGTTAAGCAAGACTAAGCTAA reads 0.263; that for ACAGACAGGTGATGAAAGTAACTCAGGCTATCAT, -0.313. The value for AACTCTAGGTAAAGATAGTTCAGTGAATGCAAAT was 0.28; that for CGAACGAGGGCATGAGTTGTTAGCAAATGCCGAT was 0.401. TCTTGTACATCAGCAGGTTAAGAAAGCTGGCCAA yielded a PBM binding z-score of 0.22.

As for TCTGCTAGGTAAGTTGGTCAGCTAACGAGCTGCC, the PBM binding z-score was -0.553. The value for ACTATTAGTTGACTTAGGGCAACCCATACGACGC was 0.287. The value for GCTCGGAGGACAAGGCCAGAGCTTTGTCCGTAGA was -0.721; that for GGAACGAGGGCACAGTTGATAGCATCTGTCGACG was 0.318. For the sequence TAGCCTAGGTCATTCAGGTGCCAGTATAGAAAGC, the PBM binding z-score amounted to 4.93.

As to ATACCAAGGGGATCGTGAGGTCGTTGATACTAAC, the PBM binding z-score came to 0.492.

Turning to ATATGTAGGTTATCGGGTCATTCAATTTGCGCAT, the PBM binding z-score worked out at 3.06. The value for TCGAGTAGGTTAGACGGGGCATTCAGCCAACATA was 0.121. The value for CAAACTAGGTCTAAGGTCAAAGTCGAGCCAACCA was 5.18; that for ATATGTAGGTAAGCTGGGGTCATTCAGACTAGGC was 4.33; that for CGGACTAGGTCAAGGACAGTGAATCTCCGCACGC was 2.94. The result for TCGAGTAGGTTAGTGGCATTCAGAATGGCGTCGA reads -0.429; that for CCAGCTAGGTCATGGTCAGCTAATCTACAGTATG, 3.52; that for ACTATAAGTTGAGACGAGGGCAACCGATAGGTTG, 1.18. Sequence TCTTGTTGATCAACAGGAGGTTAAGAAAGATCGA showed a PBM binding z-score of -0.388. Take CAAACTAGGTCGCGAAAGGTCAAAGTCGAATGAC: the PBM binding z-score came out at 6.26. The value for GGAACGAGGGCAAAGTTGATAGCATCTGTCGACG was 1.45. The result for CGTCCAAGGTCAATGTCAGTGAAAGAGACTCGAA reads 6.7; that for ACAATGAGGTTAAGATCAGGGAAACAGAATACAT, 2.2. The result for ACTTACGGGTCAACGAGGTTATAGAACGCGTATA reads 6.52.

For TCTAGTTGGTCAAAGGTCACTCACTCGAAATGCG, the PBM binding z-score was determined as 5.38. TCTCGTTGGTCAAAGGTCACACACTCGAAATGCG had a PBM binding z-score of 6.33. TCTGCTGGGTCAGTTGGTCAGCTAACGAGCTGCC: the PBM binding z-score came out at 0.384. With GCGACTGGGGCATCAGCAGGTTCCCATAACTTAA, the PBM binding z-score was -0.761.

As for CCTAGTGGGCCAAAAAGGTCATTGATGCCGATAA, the PBM binding z-score is 3.3. The value for TAGCCTAGGTCATACGGGCCAGTATAGTGTCGGC was 4.14.

The sequence CCGACTGGGGCATAAAGGTTACCATACCATCCGG displayed a PBM binding z-score of 0.385. For the sequence CCTGCTGGGCCATTCAGAGGTCATTGATCATATG, the PBM binding z-score was determined as 2.79.
